Source: PubChem BioAssay (NCATS)
Results filed as inconclusive are left out. Calls of active or inactive are those of the source. Unless noted, the call rests on the fitted dose curve; in most records, active means well fitted curve in the direction sought with a large enough effect; inconclusive means small, poorly fitted or top-dose-only effect, or another doubt; inactive means no such curve, though single readings can be large; an effect the other way counts as inactive or inconclusive.

Legend:
[1] = target: Rap guanine nucleotide exchange factor 3 (Homo sapiens) (UniProt O95398); assay: Confirmatory qHTS for antagonist of cAMP-regulated guanine nucleotide exchange factor 3 (EPAC1) (AID 1645880); details: EPAC1 Rap1B-BODIPY-GDP exchange, fluorescence; activity, negative = inhibition: at 115 µM (top of the series); further: nearly all actives have a fitted effect of over 55% in size; further: potency means the concentration at half of the fitted maximal effect;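 on activity, negative = inhibition: plate controls were DMSO only for no effect and full effect of the ATA control for full effect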
How it was run: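 Nucleotide exchange uses 100 nM EPAC1, 250 nM RAP1B-BODIPY-GDP and 50 uM GDP, with compounds in a concentration-titration series. After 5 min at room temperature, fluorescence (480 nm ex/540 nm em) is read every 5 min for 30 min. Data are normalized to control ATA and DMSO.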

[2] = target: Rap guanine nucleotide exchange factor 4 (Homo sapiens) (UniProt Q8WZA2); assay: Confirmatory qHTS for agonist of cAMP-regulated guanine nucleotide exchange factor 4 (EPAC2) (AID 1645884);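 further: nucleotide exchange releases bodipy-GDP from Rap1 and this lowers its fluorescence; nearly all actives have a fitted effect of over 65% in size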; further: potency means the concentration at half of the fitted maximal effect; on activation: on the % scale 0 is the no-effect control and ±100 the full control effect
[3] = target: Rap guanine nucleotide exchange factor 4 (Homo sapiens) (UniProt Q8WZA2); assay: Confirmatory qHTS for antagonist of cAMP-regulated guanine nucleotide exchange factor 4 (EPAC2) (AID 1645885); further: nearly all actives have a fitted effect of over 25% in size; further: potency means the concentration at half of the fitted maximal effect; on activity change, negative = inhibition: on the % scale 0 is the no-effect control and ±100 the full control effect
[4] = target: Rap guanine nucleotide exchange factor 3 (Homo sapiens) (UniProt O95398); assay: Counterscreen qHTS for antagonist of cAMP-regulated guanine nucleotide exchange factor 3 (EPAC1) (AID 1645888);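 further: fluorescence loss as bound BODIPY-GDP is released from Rap1B; % of control where 0% means no effect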
How it was run: (§1)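 Rap1B-BODIPY-GDP 250 nM + GDP 50 uM; cpds 7-pt, final 9.74 nM–152 uM (activator mode) or from 7.32 nM upwards (inhibitor mode); RT; FI 480/540 nm at 5 and 30 min, then ± cAMP, reread.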

[5] = Stat Signaling Pathway (AID 446; active means well fitted curve in either direction with a large enough effect, not every such curve was filed as active;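 further: ME-180 cervical cancer cells given 40 pM IL-6 alongside compound; SIE-controlled beta-lactamase reporter measured as 460/530 nm FRET emission ratio; on the % scale 0 is the no-effect control and ±100 the full control effect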)
How it was run: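 ME-180 cells carrying a SIE-driven beta-lactamase reporter are stimulated with 40 pM IL-6 for 5 h at 37C in the presence of compound. The 460/530 nm FRET substrate ratio is read after 2.5 h at RT. Data are normalised to 300 pM IL-6 and to 125 nM JAK inhibitor controls.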

[6] = target: Glucocorticoid receptor (Homo sapiens) (UniProt P04150); assay: GR-GFP Redistribution (AID 450;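 active means compounds whose dose series gives a full or clear partial fitted curve of increased nuclear translocation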; further: potency means the concentration at half of the fitted maximal effect); details: U2OS GR-GFP nuclear translocation, laser cytometry, 2 h
[7] = target: Rap guanine nucleotide exchange factor 3 (Homo sapiens) (UniProt O95398); assay: Counterscreen qHTS for agonist of cAMP-regulated guanine nucleotide exchange factor 3 (EPAC1) (AID 1645889); further: nearly all actives have a fitted effect of over 40% in size; further: potency means the concentration at half of the fitted maximal effect; on activation: % of control where 0% means no effect
How it was run: as §1

[8] = target: Tumor susceptibility gene 101 protein (Homo sapiens) (UniProt Q99816); assay: qHTS Assay for Iinhibitors of HIV-1 Budding by Blocking the Interaction of PTAP/TSG101: Hit Validation (AID 651600); further: potency means the concentration at half of the fitted maximal effect; nearly all actives have a fitted effect of over 70% in size
How it was run: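 Tsg101 binding domain 10 uM + FITC-PTAP peptide 50 nM (final), 10 mM HEPES pH 7.5/0.15 M NaCl/0.01% Tween 20/3 mM EDTA/0.1 mM TCEP; 20 min RT; FP read, FITC filters.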

[9] = AP1 Signaling Pathway (AID 357; active means well fitted curve in either direction with a large enough effect, not every such curve was filed as active; further: on the % scale 0 is the no-effect control and ±100 the full control effect); details: ME-180 AP-1-bla reporter, EGF-induced, beta-lactamase ratio, 5 h; at 7.69 µM (top of the series) unless noted
How it was run: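 ME-180 cells with beta-lactamase reporter under AP-1 response element, stimulated with EC50 EGF; compounds tested in titration series, 5 h at 37 °C. CCF4 substrate added 2.5 h at room temperature; 460/530 nm emission ratio gave %activity and AC50.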

[10] = qHTS Assay for Identification of Small Molecule Agonists for Hypoxia Response Element Signaling Pathway (AID 914; active means well fitted activation curve with a large enough effect in the signal ratio, with a control signal flat, not every such curve was filed as active; the % refers to the signal ratio; further: potency means the concentration at half of the fitted maximal effect); details: ME-180 (cervical carcinoma) HRE-bla reporter, beta-lactamase ratio, CoCl2, 17 h; activation: active compounds read high
How it was run: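 HRE-bla ME-180 cells, overnight plating in Opti-MEM with 0.5% dialyzed FBS; cpd titration + EC50 CoCl2, 17 h, 37 degrees Celsius; CCF4 2.5 h RT; 460/530 nm ratio; AC50.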

Rap guanine nucleotide exchange factor 4 (Homo sapiens), sequence (Q8WZA2 whole entry, looked up): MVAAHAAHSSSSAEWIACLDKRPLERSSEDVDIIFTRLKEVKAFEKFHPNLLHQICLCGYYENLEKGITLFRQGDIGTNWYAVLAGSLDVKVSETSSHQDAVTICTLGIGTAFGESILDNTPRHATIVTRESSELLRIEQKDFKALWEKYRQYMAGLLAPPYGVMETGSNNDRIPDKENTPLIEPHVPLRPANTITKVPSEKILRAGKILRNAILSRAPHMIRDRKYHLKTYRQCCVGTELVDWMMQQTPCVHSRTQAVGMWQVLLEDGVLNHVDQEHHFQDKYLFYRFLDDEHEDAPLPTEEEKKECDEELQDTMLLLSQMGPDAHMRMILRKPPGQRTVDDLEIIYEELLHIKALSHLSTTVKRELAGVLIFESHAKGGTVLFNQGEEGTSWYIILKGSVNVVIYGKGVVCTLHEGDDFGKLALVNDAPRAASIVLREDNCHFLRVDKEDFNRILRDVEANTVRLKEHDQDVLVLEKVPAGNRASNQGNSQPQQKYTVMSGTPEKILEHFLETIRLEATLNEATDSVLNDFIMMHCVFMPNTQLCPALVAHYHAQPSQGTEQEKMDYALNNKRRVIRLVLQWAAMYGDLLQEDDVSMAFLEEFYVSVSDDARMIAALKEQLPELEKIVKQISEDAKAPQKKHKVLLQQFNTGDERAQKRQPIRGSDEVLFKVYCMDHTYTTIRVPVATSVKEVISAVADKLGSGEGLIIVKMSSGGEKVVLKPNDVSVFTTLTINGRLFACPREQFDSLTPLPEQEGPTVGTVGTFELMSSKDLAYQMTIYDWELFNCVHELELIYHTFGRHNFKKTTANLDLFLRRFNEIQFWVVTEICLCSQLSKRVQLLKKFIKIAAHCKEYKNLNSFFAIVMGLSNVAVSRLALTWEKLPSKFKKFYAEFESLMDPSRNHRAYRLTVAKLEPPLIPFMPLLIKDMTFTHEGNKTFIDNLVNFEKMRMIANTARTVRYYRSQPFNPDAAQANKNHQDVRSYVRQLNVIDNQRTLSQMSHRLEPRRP
Tumor susceptibility gene 101 protein (Homo sapiens), sequence (Q99816 whole entry, looked up, the tested form may be a part): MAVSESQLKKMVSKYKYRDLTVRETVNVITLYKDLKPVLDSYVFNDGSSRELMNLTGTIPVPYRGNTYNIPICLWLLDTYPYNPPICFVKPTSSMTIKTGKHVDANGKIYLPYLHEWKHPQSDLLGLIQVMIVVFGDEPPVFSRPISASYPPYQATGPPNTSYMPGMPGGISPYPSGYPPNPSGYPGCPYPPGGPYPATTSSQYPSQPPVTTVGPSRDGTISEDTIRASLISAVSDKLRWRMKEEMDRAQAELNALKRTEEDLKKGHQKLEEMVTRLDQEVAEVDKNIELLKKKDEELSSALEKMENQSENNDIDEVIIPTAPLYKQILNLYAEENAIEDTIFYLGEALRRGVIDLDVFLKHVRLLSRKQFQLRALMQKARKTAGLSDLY
Rap guanine nucleotide exchange factor 3 (Homo sapiens), sequence (O95398 whole entry, looked up): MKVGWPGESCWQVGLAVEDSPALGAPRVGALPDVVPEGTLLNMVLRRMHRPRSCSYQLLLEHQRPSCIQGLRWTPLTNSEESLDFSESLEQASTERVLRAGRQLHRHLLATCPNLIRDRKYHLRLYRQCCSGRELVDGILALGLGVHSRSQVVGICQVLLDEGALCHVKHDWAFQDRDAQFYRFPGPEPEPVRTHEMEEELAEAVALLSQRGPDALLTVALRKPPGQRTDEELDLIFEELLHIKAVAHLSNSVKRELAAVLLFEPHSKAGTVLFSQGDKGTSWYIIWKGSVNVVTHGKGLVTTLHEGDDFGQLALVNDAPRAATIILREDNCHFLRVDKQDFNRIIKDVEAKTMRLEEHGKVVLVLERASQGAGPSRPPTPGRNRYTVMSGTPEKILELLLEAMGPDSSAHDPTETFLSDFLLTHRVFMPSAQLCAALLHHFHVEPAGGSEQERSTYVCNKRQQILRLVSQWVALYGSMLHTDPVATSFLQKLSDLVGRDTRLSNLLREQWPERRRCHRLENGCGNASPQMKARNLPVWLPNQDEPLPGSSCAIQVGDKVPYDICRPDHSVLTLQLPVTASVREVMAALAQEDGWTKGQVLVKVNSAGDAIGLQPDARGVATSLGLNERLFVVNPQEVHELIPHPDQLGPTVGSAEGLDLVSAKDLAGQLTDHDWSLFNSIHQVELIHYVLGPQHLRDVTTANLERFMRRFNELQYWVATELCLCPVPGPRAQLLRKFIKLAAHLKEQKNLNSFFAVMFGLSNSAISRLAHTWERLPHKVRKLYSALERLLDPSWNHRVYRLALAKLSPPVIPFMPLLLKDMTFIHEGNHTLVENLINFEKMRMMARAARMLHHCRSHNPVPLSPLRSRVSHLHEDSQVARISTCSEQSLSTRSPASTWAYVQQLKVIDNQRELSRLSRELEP
Glucocorticoid receptor (Homo sapiens), sequence (P04150 whole entry, looked up): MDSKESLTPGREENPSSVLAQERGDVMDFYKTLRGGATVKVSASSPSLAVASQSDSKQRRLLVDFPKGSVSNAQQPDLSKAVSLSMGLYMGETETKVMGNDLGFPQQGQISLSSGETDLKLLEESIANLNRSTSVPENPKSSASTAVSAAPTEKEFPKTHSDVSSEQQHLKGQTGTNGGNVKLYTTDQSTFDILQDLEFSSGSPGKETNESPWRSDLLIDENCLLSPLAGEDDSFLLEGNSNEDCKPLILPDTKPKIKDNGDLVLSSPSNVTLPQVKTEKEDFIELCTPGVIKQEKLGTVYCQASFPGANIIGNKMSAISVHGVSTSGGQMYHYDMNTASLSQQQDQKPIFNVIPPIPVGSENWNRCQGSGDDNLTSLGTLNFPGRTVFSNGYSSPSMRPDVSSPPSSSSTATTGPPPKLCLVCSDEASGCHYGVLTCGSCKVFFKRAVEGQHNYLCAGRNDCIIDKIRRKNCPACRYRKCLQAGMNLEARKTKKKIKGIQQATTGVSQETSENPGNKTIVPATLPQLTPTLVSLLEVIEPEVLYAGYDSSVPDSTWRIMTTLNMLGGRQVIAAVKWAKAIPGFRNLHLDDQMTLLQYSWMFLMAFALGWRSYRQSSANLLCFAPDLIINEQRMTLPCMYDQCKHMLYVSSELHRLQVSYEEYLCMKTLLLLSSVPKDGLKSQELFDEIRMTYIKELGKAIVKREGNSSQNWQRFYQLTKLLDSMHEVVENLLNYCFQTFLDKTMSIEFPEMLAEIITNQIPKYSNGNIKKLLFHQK

O=C(NN=Cc1c(O)ccc2ccccc12)c1ccncc1
inactive: Potency [1] | activation [2] 6.24% [at 17.1 µM, percent relative to cAMP agonist control] | Potency [3] | activity change, negative = inhibition [4] 4.58% [at 30.8 µM]

CCOc1ccc(CCN2C(=O)C(=O)N([C@@H](CC(C)C)CN3CCC[C@@H]3CN3C(=O)C(=O)NC[C@@H]3Cc3ccccc3)C[C@@H]2CC(C)C)cc1
inactive: Potency [1] | Potency [2] | Potency [4]
active: Potency [3] 0.0953 µM

COC(=O)c1cc2sc(Cl)cc2n1Cc1cc(C)ccc1C
inactive: Potency [1] | Potency [2] | Potency [3] | Potency [4]

O=c1oc2c3c4c(cc2c(C(F)(F)F)c1CCN1CCOCC1)CCCN4CCC3
active: Potency [2] 100 µM | Potency [7] 17.8 µM
inactive: outcome [5] | Potency [6] > 20.6 µM | Potency [1] | Potency [3] | Potency [4]

O=[N+]([O-])c1ccc(N(c2ccccc2)c2ccccc2)cc1
inactive: Potency [1] | activation [2] 3.9% [at 17.1 µM, percent relative to cAMP agonist control] | Potency [3] | activity change, negative = inhibition [4] -24.8% [at 30.8 µM] | activation [7] 15.8% [at 30.8 µM]

CCOC(=O)C1=C(C)N=c2s/c(=C/c3ccc(OCC(=O)O)c(OC)c3)c(=O)n2C1c1ccc(Cl)cc1 (stereo unspecified)
inactive: Potency [1] | Potency [2] | Potency [3] | Potency [4] | Potency [7]

Cn1cc(/C=C2\SC(=S)N(NC(=O)c3ccccc3Cl)C2=O)c2ccccc21
active: Potency [2] 100 µM | Potency [7] 63.1 µM
inactive: Potency [1] | Potency [3] | Potency [4]

CCCN1C(=O)c2cccc3c(N4CCCCC4)ccc(c23)C1=O
inactive: Potency [1] | Potency [3] | Potency [4]
active: Potency [2] 100 µM | Potency [7] 39.8 µM

Nc1ccc2nc3c(=O)n(CCc4ccccc4)c(=O)[nH]c3nc2c1
active: Potency [8] 3.26 µM | Potency [2] 100 µM | Potency [3] 42.6 µM | Potency [7] 70.8 µM
inactive: Potency [1] | Potency [4]

N#CC(Sc1ccccn1)c1ccc(Cl)cc1Cl (stereo unspecified)
inactive: Potency [1] | Potency [2] | Potency [3] | Potency [4] | Potency [7]

COc1cc(/C=C2/C(=O)c3cccc([N+](=O)[O-])c3C2=O)c(Br)cc1O
active: Potency [1] 23.9 µM | Potency [7] 31.6 µM
inactive: Potency [2] | outcome [3] inactive; activator; fitted 0.0301 uM [at 12.7 µM] | Potency [4]

CC(C)CCn1c(Oc2ccccc2F)nc2c1c(=O)n(C)c(=O)n2C
inactive: Potency [1] | Potency [2] | Potency [3] | Potency [4] | Potency [7]

O=C(/C=C/c1ccc(N2CCOCC2)cc1)c1ccccc1
inactive: Potency [1] | Potency [2] | Potency [3] | Potency [4] | Potency [7]

N#CC1=C(N)OC2=C(CC/C2=C\c2ccccc2)C1c1ccccc1 (stereo unspecified)
inactive: Potency [1] | Potency [3] | Potency [4] | Potency [7]
active: Potency [2] 112 µM

COC(=O)c1cc(NC(=O)c2ccccc2)c(=O)oc1C/C=N\OCc1ccc(Cl)cc1Cl
inactive: Potency [1] | activation [2] -1.43% [at 17.1 µM, percent relative to cAMP agonist control] | Potency [3] | activity change, negative = inhibition [4] -10.8% [at 30.8 µM] | activation [7] 26% [at 30.8 µM]

C(=C(c1ccccc1)c1ccccc1)c1ccccn1
inactive: Potency [1] | Potency [2] | Potency [4] | Potency [7]
active: Potency [3] 84.9 µM

CCCCCn1nc(-c2ccccc2)c2nc3ccccc3nc21
inactive: Potency [1] | activation [2] 2.69% [at 17.1 µM, percent relative to cAMP agonist control] | Potency [3] | activity change, negative = inhibition [4] 19.6% [at 30.8 µM] | activation [7] 10.8% [at 30.8 µM]

COC(=O)c1c(NC(=O)c2ccc(S(=O)(=O)N(C)C3CCCCC3)cc2)sc2c1CCN(C)C2
inactive: Potency [1] | Potency [2] | Potency [3] | Potency [4]
active: Potency [7] 89.1 µM

COc1ccc(CN(C(=O)c2cccs2)c2ccccc2)cc1
inactive: Potency [1] | activation [2] 16.8% [at 17.1 µM, percent relative to cAMP agonist control] | Potency [3] | activity change, negative = inhibition [4] -5.93% [at 30.8 µM] | activation [7] 12% [at 30.8 µM]

COc1ccc(NC2c3ccccc3C(=O)N2c2ccccn2)cc1Cl (stereo unspecified)
inactive: Potency [1] | Potency [2] | Potency [3] | Potency [4] | Potency [7]

Cc1ccc(N=Cc2sc(O)c3ccccc23)c(C)c1
inactive: Potency [1] | activation [2] -3.2% [at 17.1 µM, percent relative to cAMP agonist control] | Potency [3] | activity change, negative = inhibition [4] -0.317% [at 30.8 µM] | activation [7] 10.3% [at 30.8 µM]

O=c1oc2cc(O)ccc2cc1-c1nnc(Nc2ccccc2F)s1
active: Potency [2] 14.1 µM | Potency [3] 3.38 µM | Potency [7] 3.55 µM
inactive: Potency [1] | Potency [4]

Cc1ccc(S(=O)(=O)N2CCN(C(=O)c3ccc4c(c3)OCO4)CC2)cc1
inactive: Potency [1] | activation [2] 0.378% [at 17.1 µM, percent relative to cAMP agonist control] | Potency [3] | activity change, negative = inhibition [4] -2% [at 30.8 µM] | activation [7] 24.8% [at 30.8 µM]

CC(=O)NC(c1cccc(F)c1)c1nc(-c2ccccc2)cs1 (stereo unspecified)
inactive: Potency [1] | activation [2] 10% [at 17.1 µM, percent relative to cAMP agonist control] | Potency [3] | activity change, negative = inhibition [4] -20.8% [at 30.8 µM] | activation [7] 45.7% [at 30.8 µM]

COc1ccc(-c2nc(N/N=C(\C)c3ccc(O)cc3)c3ccccc3n2)cc1
inactive: Potency [1] | activation [2] -0.683% [at 17.1 µM, percent relative to cAMP agonist control] | Potency [3] | activity change, negative = inhibition [4] 8.99% [at 30.8 µM] | activation [7] 22.7% [at 30.8 µM]

CC(=O)Nc1sc2c(c1-c1nc3ccccc3s1)CN(C(C)C)CC2
inactive: Potency [1] | activation [2] 18.6% [at 17.1 µM, percent relative to cAMP agonist control] | Potency [3] | activity change, negative = inhibition [4] 28.4% [at 30.8 µM]
active: Potency [7] 10 µM

N=C1/C(=C/c2coc3ccccc3c2=O)C(=O)N=C2SC(c3ccco3)=NN12
active: Potency [7] 39.8 µM
inactive: Potency [1] | Potency [2] | Potency [3] | Potency [4]

Cc1cc2nc3c(=O)[nH]c(=O)[nH]c3nc2c([N+](=O)[O-])c1N
active: Potency [8] 13 µM | Potency [2] 100 µM | Potency [7] 56.2 µM
inactive: Potency [1] | Potency [3] | Potency [4]

O=C1c2cccc3c(N4CCCCC4)ccc(c23)C(=O)N1c1ccc(O)cc1
active: Potency [2] 112 µM
inactive: Potency [1] | Potency [3] | Potency [4] | Potency [7]

O=C(c1ccccc1)c1ccc(O)cc1O
active: Potency [8] 5.8 µM
inactive: Potency [1] | activation [2] 17% [at 17.1 µM, percent relative to cAMP agonist control] | Potency [3] | activity change, negative = inhibition [4] -16.9% [at 30.8 µM] | activation [7] 6.44% [at 30.8 µM]

Cc1cccn2c(=O)c(/C=C(\C#N)c3nc4ccccc4n3C)c(Oc3ccc(Br)cc3)nc12
inactive: Potency [1] | Potency [2] | Potency [3] | Potency [4]
active: Potency [7] 39.8 µM

O=C(c1ccco1)N1CCN(c2cc(=O)n(C3CCCCC3)c(=O)[nH]2)CC1
inactive: Potency [1] | Potency [2] | Potency [3] | Potency [4] | Potency [7]

CCN(CC)c1ccc2cc(C=O)c(=O)oc2c1
inactive: Potency [1] | activation [2] 6.38% [at 17.1 µM, percent relative to cAMP agonist control] | Potency [3] | activity change, negative = inhibition [4] 96.9% [at 30.8 µM]
active: Potency [7] 12.6 µM

O=C(Cc1nc2ccccc2[nH]c1=O)c1ccccc1
inactive: Potency [1] | Potency [3] | Potency [4] | Potency [7]
active: Potency [2] 100 µM

CCCN1C(=O)S/C(=C/c2ccc(N3CCOCC3)o2)C1=O
inactive: Potency [1] | Potency [4] | Potency [7]
active: Potency [2] 112 µM | Potency [3] 67.5 µM

COc1ccc(C)cc1CN1C(=O)c2ccccc2C1=O
inactive: Potency [1] | activation [2] -0.218% [at 17.1 µM, percent relative to cAMP agonist control] | Potency [3] | activity change, negative = inhibition [4] -7.92% [at 30.8 µM] | activation [7] 12.1% [at 30.8 µM]

Cc1ccc2c(c1C)OC(=O)CC2c1ccccc1 (stereo unspecified)
inactive: Potency [1] | Potency [2] | Potency [3] | Potency [4] | Potency [7]

CCN(CC)c1ccc2cc(C(=O)Nc3ccccn3)c(=O)oc2c1
active: Potency [10] 3.98 µM | Potency [2] 100 µM
inactive: activity change, negative = inhibition [9] 7.12% [at 17.2 µM] | Potency [6] > 20.6 µM | Potency [1] | Potency [3] | Potency [4] | Potency [7]

N=C1/C(=C\c2coc3ccc(O)cc3c2=O)C(=O)N=C2SC=CN12
inactive: Potency [1] | Potency [3] | Potency [4]
active: Potency [2] 112 µM | Potency [7] 44.7 µM

Cc1n[nH]c(C)c1N1C(=O)c2cccc3c(N4CCCCCC4)ccc(c23)C1=O
inactive: Potency [1] | Potency [3] | Potency [4]
active: Potency [8] 20.6 µM | Potency [2] 112 µM | Potency [7] 12.6 µM
